Reference: ChEMBL document CHEMBL1961873, “Compounds: GSK PKIS; Assays: Nanosyn kinase panel” (2012)

Tests used:
[1] = target: 5'-AMP-activated protein kinase catalytic subunit alpha-2 (Homo sapiens) (UniProt P54646); details: at 1 µM
[2] = target: T1, NUAK family SNF1-like kinase 1 (Homo sapiens) (UniProt O60285); details: at 0.1 µM
T1 sequence (whole entry): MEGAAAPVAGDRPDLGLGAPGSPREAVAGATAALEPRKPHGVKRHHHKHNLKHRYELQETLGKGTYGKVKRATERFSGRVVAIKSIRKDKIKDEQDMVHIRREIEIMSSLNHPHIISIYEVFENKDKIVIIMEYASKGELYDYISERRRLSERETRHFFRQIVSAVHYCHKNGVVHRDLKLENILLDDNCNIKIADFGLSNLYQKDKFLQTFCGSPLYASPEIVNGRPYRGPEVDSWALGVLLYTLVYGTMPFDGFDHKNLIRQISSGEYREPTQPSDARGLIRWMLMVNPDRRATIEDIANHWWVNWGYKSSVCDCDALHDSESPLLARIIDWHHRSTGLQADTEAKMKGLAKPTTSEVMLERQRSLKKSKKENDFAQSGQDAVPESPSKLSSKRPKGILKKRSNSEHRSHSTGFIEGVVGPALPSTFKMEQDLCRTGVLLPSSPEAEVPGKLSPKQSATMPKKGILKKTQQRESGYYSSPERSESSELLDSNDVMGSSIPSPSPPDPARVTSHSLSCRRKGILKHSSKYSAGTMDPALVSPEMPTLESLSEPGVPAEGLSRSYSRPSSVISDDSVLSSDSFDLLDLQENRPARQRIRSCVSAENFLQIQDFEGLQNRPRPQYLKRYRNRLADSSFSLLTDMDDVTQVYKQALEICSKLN

[3] = target: T1, NUAK family SNF1-like kinase 1 (Homo sapiens); details: at 1 µM
[4] = target: T2, Serine/threonine-protein kinase BRSK1 (Homo sapiens) (UniProt Q8TDC3); details: at 0.1 µM
T2 sequence (whole entry): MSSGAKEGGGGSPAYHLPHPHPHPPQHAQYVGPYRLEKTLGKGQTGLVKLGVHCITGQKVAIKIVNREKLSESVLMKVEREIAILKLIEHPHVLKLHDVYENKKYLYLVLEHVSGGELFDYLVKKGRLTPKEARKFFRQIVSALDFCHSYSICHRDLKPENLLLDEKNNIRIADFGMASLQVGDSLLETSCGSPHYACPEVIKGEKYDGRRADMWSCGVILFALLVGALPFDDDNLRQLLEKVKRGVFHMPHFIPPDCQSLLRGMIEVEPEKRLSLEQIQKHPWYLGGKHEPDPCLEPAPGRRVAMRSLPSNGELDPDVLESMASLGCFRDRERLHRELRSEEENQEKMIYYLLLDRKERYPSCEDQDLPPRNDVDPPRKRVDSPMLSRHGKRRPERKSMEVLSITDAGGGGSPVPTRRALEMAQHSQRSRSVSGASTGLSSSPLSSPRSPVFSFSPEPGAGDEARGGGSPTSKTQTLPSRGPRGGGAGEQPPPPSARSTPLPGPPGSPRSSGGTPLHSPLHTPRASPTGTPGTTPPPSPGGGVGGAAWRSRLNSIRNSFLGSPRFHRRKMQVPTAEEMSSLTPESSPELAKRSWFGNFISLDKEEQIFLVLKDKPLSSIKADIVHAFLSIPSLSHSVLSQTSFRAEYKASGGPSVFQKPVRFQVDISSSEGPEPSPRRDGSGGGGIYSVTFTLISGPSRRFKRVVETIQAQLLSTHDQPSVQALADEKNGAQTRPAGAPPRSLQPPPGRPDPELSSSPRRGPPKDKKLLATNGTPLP

[5] = target: T2, Serine/threonine-protein kinase BRSK1 (Homo sapiens); details: at 1 µM
[6] = target: T3, Serine/threonine-protein kinase BRSK2 (Homo sapiens) (UniProt Q8IWQ3); details: at 0.1 µM
T3 sequence (whole entry): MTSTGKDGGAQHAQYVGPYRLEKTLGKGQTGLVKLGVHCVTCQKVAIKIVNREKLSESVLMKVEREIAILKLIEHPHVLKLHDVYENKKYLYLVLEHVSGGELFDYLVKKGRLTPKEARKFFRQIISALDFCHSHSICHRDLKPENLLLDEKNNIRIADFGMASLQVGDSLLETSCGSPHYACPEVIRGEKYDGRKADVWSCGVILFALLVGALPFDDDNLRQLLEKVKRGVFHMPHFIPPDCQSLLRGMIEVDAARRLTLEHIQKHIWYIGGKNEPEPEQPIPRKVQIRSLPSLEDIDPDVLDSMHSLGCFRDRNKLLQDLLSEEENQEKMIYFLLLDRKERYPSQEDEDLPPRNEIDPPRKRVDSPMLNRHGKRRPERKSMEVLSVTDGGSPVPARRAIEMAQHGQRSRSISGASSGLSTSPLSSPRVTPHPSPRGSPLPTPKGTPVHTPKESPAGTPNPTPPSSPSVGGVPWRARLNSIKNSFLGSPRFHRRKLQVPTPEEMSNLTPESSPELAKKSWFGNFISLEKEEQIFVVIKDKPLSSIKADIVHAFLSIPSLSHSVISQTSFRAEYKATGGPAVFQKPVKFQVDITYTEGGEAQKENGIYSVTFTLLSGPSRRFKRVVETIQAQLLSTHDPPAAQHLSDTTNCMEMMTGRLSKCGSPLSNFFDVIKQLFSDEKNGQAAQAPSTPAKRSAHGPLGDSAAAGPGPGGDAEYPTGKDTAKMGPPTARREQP

[7] = target: T3, Serine/threonine-protein kinase BRSK2 (Homo sapiens); details: at 1 µM
[8] = target: Calcium/calmodulin-dependent protein kinase type 1D (Homo sapiens) (UniProt Q8IU85); details: at 0.1 µM
Sequence of Calcium/calmodulin-dependent protein kinase type 1D (Homo sapiens) (Q8IU85 whole entry, looked up): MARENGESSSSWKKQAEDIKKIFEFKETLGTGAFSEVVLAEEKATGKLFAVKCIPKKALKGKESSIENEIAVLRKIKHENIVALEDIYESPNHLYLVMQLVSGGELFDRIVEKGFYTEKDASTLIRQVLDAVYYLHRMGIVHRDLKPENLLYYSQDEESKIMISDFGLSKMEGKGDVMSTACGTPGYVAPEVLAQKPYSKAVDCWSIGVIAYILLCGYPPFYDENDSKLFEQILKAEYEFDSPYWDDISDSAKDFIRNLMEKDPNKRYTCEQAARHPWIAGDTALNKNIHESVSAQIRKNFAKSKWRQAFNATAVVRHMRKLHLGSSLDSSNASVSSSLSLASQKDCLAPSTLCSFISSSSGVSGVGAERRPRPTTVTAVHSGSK

[9] = target: Calcium/calmodulin-dependent protein kinase type 1D (Homo sapiens) (UniProt Q8IU85); details: at 1 µM
[10] = target: Calcium/calmodulin-dependent protein kinase type II subunit alpha (Homo sapiens) (UniProt Q9UQM7); details: at 0.1 µM
Sequence of Calcium/calmodulin-dependent protein kinase type II subunit alpha (Homo sapiens) (Q9UQM7 whole entry): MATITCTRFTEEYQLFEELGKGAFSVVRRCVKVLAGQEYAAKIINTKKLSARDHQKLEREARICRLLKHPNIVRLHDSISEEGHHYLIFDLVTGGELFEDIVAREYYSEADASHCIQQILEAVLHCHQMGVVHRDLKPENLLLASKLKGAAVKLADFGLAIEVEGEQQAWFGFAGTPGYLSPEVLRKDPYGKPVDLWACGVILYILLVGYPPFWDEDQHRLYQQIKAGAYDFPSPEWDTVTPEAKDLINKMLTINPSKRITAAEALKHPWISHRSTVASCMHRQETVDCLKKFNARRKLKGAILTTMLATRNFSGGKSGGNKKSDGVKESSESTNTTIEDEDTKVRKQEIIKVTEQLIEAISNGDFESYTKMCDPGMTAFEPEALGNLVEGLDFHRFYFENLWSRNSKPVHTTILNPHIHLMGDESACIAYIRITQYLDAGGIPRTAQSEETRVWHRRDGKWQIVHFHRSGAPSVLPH

[11] = target: Calcium/calmodulin-dependent protein kinase type II subunit alpha (Homo sapiens) (UniProt Q9UQM7); details: at 1 µM
[12] = target: Calcium/calmodulin-dependent protein kinase type II subunit delta (Homo sapiens) (UniProt Q13557); details: at 0.1 µM
Sequence of Calcium/calmodulin-dependent protein kinase type II subunit delta (Homo sapiens) (Q13557 whole entry): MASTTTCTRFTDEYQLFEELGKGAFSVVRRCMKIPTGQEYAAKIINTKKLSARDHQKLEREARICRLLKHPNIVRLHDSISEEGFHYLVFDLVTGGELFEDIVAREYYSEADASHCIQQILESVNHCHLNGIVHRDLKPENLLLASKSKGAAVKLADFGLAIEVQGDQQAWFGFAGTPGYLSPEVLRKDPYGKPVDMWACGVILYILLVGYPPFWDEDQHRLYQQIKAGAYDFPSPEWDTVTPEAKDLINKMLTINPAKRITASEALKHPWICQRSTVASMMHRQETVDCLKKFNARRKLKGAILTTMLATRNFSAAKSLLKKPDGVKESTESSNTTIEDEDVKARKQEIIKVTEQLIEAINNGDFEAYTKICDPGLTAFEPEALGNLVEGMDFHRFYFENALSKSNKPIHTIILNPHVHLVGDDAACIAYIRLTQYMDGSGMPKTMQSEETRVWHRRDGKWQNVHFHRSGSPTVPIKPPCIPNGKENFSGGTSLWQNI

[13] = target: Calcium/calmodulin-dependent protein kinase type II subunit delta (Homo sapiens) (UniProt Q13557); details: at 1 µM
[14] = target: T4, Calcium/calmodulin-dependent protein kinase type IV (Homo sapiens) (UniProt Q16566); details: at 0.1 µM
T4 sequence (whole entry): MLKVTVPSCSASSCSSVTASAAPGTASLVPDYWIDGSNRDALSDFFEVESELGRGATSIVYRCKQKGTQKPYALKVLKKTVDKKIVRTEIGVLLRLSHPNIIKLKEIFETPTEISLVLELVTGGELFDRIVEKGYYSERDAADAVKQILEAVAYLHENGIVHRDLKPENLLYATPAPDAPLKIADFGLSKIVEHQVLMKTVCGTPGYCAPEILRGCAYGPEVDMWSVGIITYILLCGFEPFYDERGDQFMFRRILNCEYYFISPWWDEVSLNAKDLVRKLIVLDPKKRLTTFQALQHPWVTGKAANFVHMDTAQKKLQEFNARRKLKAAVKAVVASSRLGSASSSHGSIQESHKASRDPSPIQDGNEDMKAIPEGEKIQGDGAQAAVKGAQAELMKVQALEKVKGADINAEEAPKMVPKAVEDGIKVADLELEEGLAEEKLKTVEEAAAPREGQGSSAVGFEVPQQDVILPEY

[15] = target: T4, Calcium/calmodulin-dependent protein kinase type IV (Homo sapiens); details: at 1 µM
[16] = target: T5, Serine/threonine-protein kinase Chk1 (Homo sapiens) (UniProt O14757); details: at 0.1 µM
T5 sequence (whole entry): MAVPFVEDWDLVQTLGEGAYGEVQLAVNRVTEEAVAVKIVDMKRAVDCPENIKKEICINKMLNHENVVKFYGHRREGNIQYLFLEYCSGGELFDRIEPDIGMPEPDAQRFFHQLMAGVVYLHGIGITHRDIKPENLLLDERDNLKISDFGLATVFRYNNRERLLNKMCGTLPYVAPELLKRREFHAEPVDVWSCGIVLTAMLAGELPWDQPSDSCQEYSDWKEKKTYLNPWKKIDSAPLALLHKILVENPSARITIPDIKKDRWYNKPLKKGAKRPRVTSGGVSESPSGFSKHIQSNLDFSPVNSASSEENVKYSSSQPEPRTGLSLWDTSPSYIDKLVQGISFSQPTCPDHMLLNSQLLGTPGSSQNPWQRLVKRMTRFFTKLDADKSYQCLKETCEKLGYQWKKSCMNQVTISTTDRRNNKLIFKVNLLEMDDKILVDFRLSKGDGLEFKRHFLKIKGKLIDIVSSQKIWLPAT

[17] = target: T5, Serine/threonine-protein kinase Chk1 (Homo sapiens); details: at 1 µM
[18] = target: Serine/threonine-protein kinase Chk2 (Homo sapiens) (UniProt O96017); details: at 0.1 µM
Sequence of Serine/threonine-protein kinase Chk2 (Homo sapiens) (O96017 whole entry): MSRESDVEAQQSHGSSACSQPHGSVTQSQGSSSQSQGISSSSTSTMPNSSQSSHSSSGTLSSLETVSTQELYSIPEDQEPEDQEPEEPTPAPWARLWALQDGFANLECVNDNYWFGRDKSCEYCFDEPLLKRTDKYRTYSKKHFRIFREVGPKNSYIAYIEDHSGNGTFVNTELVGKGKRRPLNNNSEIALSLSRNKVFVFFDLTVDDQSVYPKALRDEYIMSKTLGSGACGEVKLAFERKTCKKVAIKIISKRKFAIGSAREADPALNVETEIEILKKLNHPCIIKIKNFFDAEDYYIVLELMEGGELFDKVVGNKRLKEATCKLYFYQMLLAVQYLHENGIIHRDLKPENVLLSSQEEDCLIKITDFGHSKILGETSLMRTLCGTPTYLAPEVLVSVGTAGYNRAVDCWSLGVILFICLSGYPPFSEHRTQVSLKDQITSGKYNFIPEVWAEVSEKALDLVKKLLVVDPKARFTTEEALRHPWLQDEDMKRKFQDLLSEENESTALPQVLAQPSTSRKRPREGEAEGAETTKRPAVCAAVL

[19] = target: Serine/threonine-protein kinase Chk2 (Homo sapiens) (UniProt O96017); details: at 1 µM
[20] = target: Death-associated protein kinase 1 (Homo sapiens) (UniProt P53355); details: at 0.1 µM;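 further: reported figure is the mean inhibition of DAPK1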
Sequence of Death-associated protein kinase 1 (Homo sapiens) (P53355 whole entry, looked up): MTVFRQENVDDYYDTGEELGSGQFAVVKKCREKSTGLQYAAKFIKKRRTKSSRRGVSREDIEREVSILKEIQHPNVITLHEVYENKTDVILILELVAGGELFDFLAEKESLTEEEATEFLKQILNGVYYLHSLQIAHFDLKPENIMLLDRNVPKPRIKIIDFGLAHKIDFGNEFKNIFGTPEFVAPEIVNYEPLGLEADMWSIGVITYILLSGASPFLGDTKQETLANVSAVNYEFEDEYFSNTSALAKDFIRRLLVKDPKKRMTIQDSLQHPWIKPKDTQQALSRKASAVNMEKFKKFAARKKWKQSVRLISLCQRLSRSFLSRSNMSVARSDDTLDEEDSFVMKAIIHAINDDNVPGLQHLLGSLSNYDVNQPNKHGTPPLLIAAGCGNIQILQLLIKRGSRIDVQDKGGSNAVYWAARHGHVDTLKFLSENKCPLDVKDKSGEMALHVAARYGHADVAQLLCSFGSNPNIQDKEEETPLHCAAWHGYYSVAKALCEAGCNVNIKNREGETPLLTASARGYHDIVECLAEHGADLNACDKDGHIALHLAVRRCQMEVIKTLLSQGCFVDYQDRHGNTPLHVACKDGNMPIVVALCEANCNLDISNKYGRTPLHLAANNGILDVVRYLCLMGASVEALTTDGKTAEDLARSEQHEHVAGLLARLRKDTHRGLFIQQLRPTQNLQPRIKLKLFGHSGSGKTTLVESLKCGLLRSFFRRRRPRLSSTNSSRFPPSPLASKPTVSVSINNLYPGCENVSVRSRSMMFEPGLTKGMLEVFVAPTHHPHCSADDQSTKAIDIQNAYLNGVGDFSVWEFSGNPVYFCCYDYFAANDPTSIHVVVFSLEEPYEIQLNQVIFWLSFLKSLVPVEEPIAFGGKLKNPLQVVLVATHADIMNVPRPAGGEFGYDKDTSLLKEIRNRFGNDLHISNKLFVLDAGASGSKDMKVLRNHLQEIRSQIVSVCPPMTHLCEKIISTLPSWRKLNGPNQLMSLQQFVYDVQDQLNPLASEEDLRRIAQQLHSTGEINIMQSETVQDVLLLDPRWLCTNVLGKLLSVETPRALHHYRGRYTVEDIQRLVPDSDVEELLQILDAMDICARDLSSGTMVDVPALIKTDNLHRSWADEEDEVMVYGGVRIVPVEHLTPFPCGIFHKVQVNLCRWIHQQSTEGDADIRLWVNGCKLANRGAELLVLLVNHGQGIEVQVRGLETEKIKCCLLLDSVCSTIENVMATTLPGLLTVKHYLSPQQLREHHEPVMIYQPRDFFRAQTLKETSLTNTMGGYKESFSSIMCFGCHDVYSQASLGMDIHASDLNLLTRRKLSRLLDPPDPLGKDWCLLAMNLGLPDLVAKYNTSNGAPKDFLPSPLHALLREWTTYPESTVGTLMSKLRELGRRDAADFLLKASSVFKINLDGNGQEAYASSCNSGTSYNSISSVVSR

Sequence of 5'-AMP-activated protein kinase catalytic subunit alpha-2 (Homo sapiens) (P54646 whole entry, looked up): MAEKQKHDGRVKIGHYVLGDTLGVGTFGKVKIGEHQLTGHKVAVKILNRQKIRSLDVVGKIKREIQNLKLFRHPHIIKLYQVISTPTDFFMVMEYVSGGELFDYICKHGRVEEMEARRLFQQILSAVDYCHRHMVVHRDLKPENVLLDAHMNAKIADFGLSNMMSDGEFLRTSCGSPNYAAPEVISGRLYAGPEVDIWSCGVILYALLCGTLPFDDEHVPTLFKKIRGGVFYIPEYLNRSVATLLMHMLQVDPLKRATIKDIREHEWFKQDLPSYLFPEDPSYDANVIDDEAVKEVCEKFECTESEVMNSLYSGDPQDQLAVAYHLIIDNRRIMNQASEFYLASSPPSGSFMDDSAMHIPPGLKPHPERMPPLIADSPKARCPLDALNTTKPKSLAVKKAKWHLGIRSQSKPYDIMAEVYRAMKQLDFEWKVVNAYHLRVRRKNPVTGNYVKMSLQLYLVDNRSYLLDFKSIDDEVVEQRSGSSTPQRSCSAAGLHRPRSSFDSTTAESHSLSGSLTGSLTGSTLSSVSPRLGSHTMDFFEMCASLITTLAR

Structure (SMILES) | inhibition [1] | inhibition [2] | inhibition [3] | inhibition [4] | inhibition [5] | inhibition [6] | inhibition [7] | inhibition [8] | inhibition [9] | inhibition [10] | inhibition [11] | inhibition [12] | inhibition [13] | inhibition [14] | inhibition [15] | inhibition [16] | inhibition [17] | inhibition [18] | inhibition [19] | inhibition [20]
O=C1NC(=O)C(c2cccc(Cl)c2)=C1Nc1ccc(Cl)c(C(=O)O)c1 | -4.09% | -9.56% | 3.08% | -0.75% | 0.27% | 1.73% | 2.47% | -1.22% | -0.07% | 3.4% | 2.06% | 1.45% | 4.49% | -0.36% | -0.93% | 0.81% | 2.22% | 2.39% | 3.13% | 3.48%
COc1cccc(/C=N/Nc2ncnc3c2cnn3-c2cccc(OC)c2)c1 | 2.83% | 1.95% | 3.7% | 0.47% | -0.97% | 1.04% | 2.41% | -0.14% | 0.89% | 0.99% | 1.28% | 3.36% | 6.18% | -0.53% | 0.8% | -0.79% | -1.62% | 3.83% | 4.99% | -0.06%
COc1cccc(-n2cnc3c(N/N=C/c4ccncc4)ncnc32)c1 | 1.47% | 2.39% | 22.3% | -0.01% | 4.34% | -0.23% | 6.3% | 0.54% | -0.39% | 0.58% | 1.18% | -1.07% | -1.61% | -2.88% | -5.3% | 0.34% | 0.31% | -0.94% | -0.32% | -0.67%
O=C(Nc1n[nH]c2cc(-c3cc(F)ccc3F)ccc12)C1CC1 | 9.82% | -2.28% | -2.43% | 2.17% | 15.3% | 3.03% | 14.1% | -0.34% | 1.27% | 1.96% | 2.68% | 3.1% | 25.3% | 1.86% | 1.99% | -0.4% | 1.41% | 2.67% | 3.25% | -0.82%
O=C(Nc1ccc(Oc2ccc3[nH]c(NC(=O)c4ccccc4)nc3c2)cc1)Nc1cc(C(F)(F)F)ccc1F | 4.55% | 1.15% | 3.05% | 0.18% | 0.16% | 1.2% | 2.83% | -0.03% | 1.95% | 2.8% | 2.85% | 2.01% | 4.57% | -0.56% | -0.86% | 4.82% | 5.63% | 1.47% | 3.89% | 4.99%
NC(=O)c1ccc(Oc2nccc(-c3c(-c4ccc(F)cc4)ncn3C3CCNCC3)n2)cc1 | 3.28% | 1.39% | 2.27% | 2.39% | -0.49% | 1.13% | 1.56% | 0.06% | 2.62% | 3.03% | 4.37% | 4.24% | 6.79% | 0.24% | 2.66% | -2.66% | 1.07% | -1.09% | 0.46% | -2.59%
CN(c1ccc(NC(=O)Nc2c(Cl)cccc2Cl)cc1)c1ccnc(Nc2cccc(CS(C)(=O)=O)c2)n1 | 3.21% | 9.51% | 30.2% | 0.84% | 9.78% | 2.74% | 8.66% | 1.34% | -0.13% | 2.56% | 2.73% | 1.22% | -0.38% | -1.59% | -4.21% | 1.99% | 4.63% | 10.1% | 16.8% | 4.55%
